Assay results as given in PubChem BioAssay (Tox21).
“And” between values parts separate entries of the source, which are not always exact repeats. Equal values may be shown once. Results filed as inconclusive are left out. Entries that show only a call come without a potency. More than one record can exist for a structure, and the calls need not agree. The source made the active and inactive calls. Unless noted, calls come from the whole dose curve; as a rule, active = well fitted curve in the direction sought with a large enough effect in the repeat runs; inconclusive = weak or mixed curves; inactive = no such curve, though single readings can be large; an effect the other way counts as inactive or inconclusive.

Columns and labels:
[1] = qHTS assay to identify small molecule agonists of the estrogen receptor alpha (ER-alpha) signaling pathway in the presence of an antagonist - cell viability counter screen (AID 1259386);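 note: cells exposed to compounds for 22 h at 37 °C before the viability read; nearly all actives have a fitted effect of over 30% in size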; note: potency is the fitted concentration of half-maximal effect
How it was run: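 ICI-182,780 at 10.0nM final accompanies the compound titration (15 concentrations, 22hr, 37C) on VM7Luc4E2 cells. The CellTiter-Fluor fluorescence readout runs in the same wells as the luciferase assay.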

[2] = target: Progesterone receptor (Homo sapiens) (UniProt P06401); experiment: qHTS assay to identify small molecule antagonists of the progesterone receptor (PR) signaling pathway (AID 1346795; active = well fitted inhibition curve with a large enough effect in the signal ratio in the repeat runs, not every such curve was filed as active; the % refers to the signal ratio)
Chain of Progesterone receptor (Homo sapiens) (P06401 whole entry, looked up): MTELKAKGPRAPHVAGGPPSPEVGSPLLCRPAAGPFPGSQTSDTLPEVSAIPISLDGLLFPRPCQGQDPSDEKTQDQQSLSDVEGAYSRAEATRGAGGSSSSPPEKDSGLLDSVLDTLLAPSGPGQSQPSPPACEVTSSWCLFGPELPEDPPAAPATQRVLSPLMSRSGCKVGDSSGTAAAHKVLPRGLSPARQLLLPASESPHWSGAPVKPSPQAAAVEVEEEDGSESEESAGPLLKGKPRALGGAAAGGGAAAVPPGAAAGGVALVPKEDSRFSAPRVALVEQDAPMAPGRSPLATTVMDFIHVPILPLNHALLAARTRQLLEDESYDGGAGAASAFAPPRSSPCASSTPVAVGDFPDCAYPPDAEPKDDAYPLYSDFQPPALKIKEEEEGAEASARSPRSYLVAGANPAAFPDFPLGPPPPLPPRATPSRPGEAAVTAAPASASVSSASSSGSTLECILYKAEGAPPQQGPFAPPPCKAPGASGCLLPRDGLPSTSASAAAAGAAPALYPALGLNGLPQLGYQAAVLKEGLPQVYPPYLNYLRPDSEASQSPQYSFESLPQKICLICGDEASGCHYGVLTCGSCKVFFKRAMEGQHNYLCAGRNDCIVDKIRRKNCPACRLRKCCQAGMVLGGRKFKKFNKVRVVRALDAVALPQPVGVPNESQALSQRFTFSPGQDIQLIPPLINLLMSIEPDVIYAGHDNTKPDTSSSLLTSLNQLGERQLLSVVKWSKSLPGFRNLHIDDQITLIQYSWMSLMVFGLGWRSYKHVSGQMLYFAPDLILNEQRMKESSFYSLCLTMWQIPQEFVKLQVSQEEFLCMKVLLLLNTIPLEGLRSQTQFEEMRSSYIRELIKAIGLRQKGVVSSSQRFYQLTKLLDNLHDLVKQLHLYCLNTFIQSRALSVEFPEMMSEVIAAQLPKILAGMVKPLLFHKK
How it was run: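 In HEK293T cells bearing the PR-UAS-bla reporter, compound effects on promegestone-driven (1 nM) beta-lactamase expression are assessed after 16 hr using a fluorescent FRET substrate incubated 2 hr at room temperature.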

[3] = qHTS assay to identify small molecule antagonists of the progesterone receptor (PR) signaling pathway - cell viability counter screen (AID 1346798); note: nearly all actives have a fitted effect of over 50% in size; note: potency is the fitted concentration of half-maximal effect
How it was run: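 Following a 4 hr attachment, PR-UAS-bla HEK293T cells in charcoal-stripped FBS medium were exposed to compounds with R5020 for 16 hr; CellTiter-Glo was added and luminescence read after 30 min at room temperature.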

[4] = qHTS assay to identify small molecule agonists of the progesterone receptor (PR) signaling pathway - cell viability counter screen (AID 1346799; calls by dose curve; note: nearly all actives have a fitted effect of over 45% in size; note: potency is the fitted concentration of half-maximal effect)
How it was run: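 Here, 3,000 PR-UAS-bla HEK293T cells per well were treated with compounds for 16 hr after a 6 hr preincubation at 37C and 5% CO2; cell viability is the CellTiter-Glo luminescence signal.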

[5] = qHTS assay to identify small molecule agonists of the TGF-beta/Smad signaling pathway - cell viability counter screen (AID 1346829); note: top concentration of the series differs between compounds; nearly all actives have a fitted effect of over 45% in size
How it was run: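 Cytotoxicity counter screen: CellTiter-Glo luminescence (30 min, room temperature) measured in the SBE-bla HEK 293T reporter wells after 5 hr compound treatment at 37 C and the 2 hr substrate step.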

[6] = qHTS assay to identify small molecule agonists of the TGF-beta/Smad signaling pathway (AID 1346859; active = well fitted activation curve with a large enough effect in the signal ratio in the repeat runs, not every such curve was filed as active; the % refers to the signal ratio; note: series mostly up to about 77 µM)
How it was run: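 Each well held 4,000 SBE-bla HEK 293T cells incubated overnight before compound addition; 5 hr later the cleavable FRET substrate went on for 2 hr at room temperature, and fluorescence was read at two emissions.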

[7] = target: Thyrotropin-releasing hormone receptor (Homo sapiens) (UniProt P34981); experiment: qHTS assay to identify small molecule antagonists of the thyrotropin-releasing hormone receptor (TRHR) signaling pathway (AID 1346877; active = well fitted inhibition curve with a large enough effect in the repeat runs, not every such curve was filed as active; note: series mostly up to about 51 µM)
Chain of Thyrotropin-releasing hormone receptor (Homo sapiens) (P34981 whole entry, looked up): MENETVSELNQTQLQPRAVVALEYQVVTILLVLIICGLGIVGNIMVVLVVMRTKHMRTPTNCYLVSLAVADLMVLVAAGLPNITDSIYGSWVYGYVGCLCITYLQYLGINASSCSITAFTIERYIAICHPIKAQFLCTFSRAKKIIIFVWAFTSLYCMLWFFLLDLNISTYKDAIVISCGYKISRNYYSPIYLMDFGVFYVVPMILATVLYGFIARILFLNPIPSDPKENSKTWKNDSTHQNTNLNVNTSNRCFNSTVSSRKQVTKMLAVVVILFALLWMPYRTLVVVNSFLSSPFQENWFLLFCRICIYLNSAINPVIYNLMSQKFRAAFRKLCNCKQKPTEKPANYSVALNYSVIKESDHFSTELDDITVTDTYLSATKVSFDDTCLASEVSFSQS
How it was run: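 Screening used HEK293 cells engineered with TRHR, with a brief 5 min room-temperature compound exposure preceding addition of TRH to 1 nM. The read-out was kinetic calcium-dye fluorescence, concentration-response from 15 doses in triplicate.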

[8] = qHTS assay to identify small molecule antagonists of the TGF-beta/Smad signaling pathway - cell viability counter screen (AID 1346824); note: nearly all actives have a fitted effect of over 50% in size
How it was run: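 SBE-bla HEK 293T cells, incubated overnight, then compound plus 0.25 ng/mL TGF-beta1 (stock added) for 5 hr at 37 C. Viability was read in the same wells by CellTiter-Glo luminescence after 30 min at room temperature.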

[9] = target: Progesterone receptor (Homo sapiens) (UniProt P06401); experiment: qHTS assay to identify small molecule agonists of the progesterone receptor (PR) signaling pathway (AID 1346784; calls by dose curve; note: nearly all actives have a fitted effect of over 30% in size)
How it was run: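 Compounds were tested for PR agonism in HEK 293T cells bearing a beta-lactamase gene under UAS control. Treatment lasted 16 hr at 37C; signal came from fluorescence of a FRET substrate.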

Structure (SMILES)	Potency [1]	Potency [2]	Potency [3]	Potency [4]	Potency [5]	outcome [6]	outcome [7]	Potency [8]	Potency [9]
CS(=O)(=O)Nc1ccc([N+](=O)[O-])cc1Oc1ccccc1	48.6 µM (active) and 26.6 µM (active)	inactive	inactive	inactive	inactive	inactive	inactive		
Cc1cc(NS(=O)(=O)c2ccc(N)cc2)no1	inactive	inactive	inactive	inactive	inactive	inactive		inactive	
CCCCCCOC(C)=O	inactive	inactive		inactive and 8.63 µM (active)	inactive	inactive			inactive
S=c1nc[nH]c2nc[nH]c12	inactive		8.41 µM (active)	4.74 µM (active) and 11.9 µM (active)		inactive	inactive		inactive
O=[N+]([O-])C(CO)(CO)CO	inactive	inactive	inactive	inactive	inactive	inactive	inactive	inactive	
ClC1=C(Cl)C(Cl)(Cl)C(Cl)=C1Cl	inactive	inactive	inactive	inactive	inactive	inactive	inactive		inactive
O=S(=O)(O)CCS	inactive	inactive	inactive	inactive	inactive	inactive	inactive		inactive
